# KB-V1 MDR tox: kills drug-selected multidrug resistant KB-V1 cells | Potency, µM (series often up to 46.1 µM), most hits filed as cytotoxic | hit rate 3.4% among 400,000 | KB-V1 MDR cells viability, CellTiter-Glo, 72 h; also: nearly all actives have a fitted effect of over 60% in size
#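 KB-V1 cells (P-gp-expressing MDR subline of KB-3-1) in phenol-red-free DMEM with 10% FBS were exposed to library compounds over a concentration series for 72 h at 37 degrees C. Viability read by CellTiter-Glo luminescence; concentration-effect curves fitted after normalization.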
# SW480 rereplic: DNA re-replication induction in SW480 cells | SW480 DNA re-replication, Hoechst DNA content imaging, 48 h | Potency, µM (titrated, usually from 46.1 µM), most hits filed as activators | hit rate 1.8% among 340,000 | AID 624297; also: nearly all actives have a fitted effect of over 55% in size
#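 SW480 cells exposed to compounds for 48 hr at 37 C, 5% CO2, then Hoechst-stained 40 min. Nuclear DNA content imaged by fluorescence scanning (405 nm excitation, 500-530 nm emission); re-replication scored as increased high-intensity nuclei.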
# KB-3-1 cytotox: kills parental KB-3-1 adenocarcinoma cells. Potency, µM (highest dose often 46.1 µM), actives largely listed as cytotoxic. hit rate 1.4% among 400,000. KB-3-1 viability, CellTiter-Glo ATP luminescence, 72 h. AID 1347075; also: nearly all actives have a fitted effect of over 60% in size
#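 Parental KB-3-1 adenocarcinoma cells in phenol-red-free DMEM with 10% FBS were pin-treated with compounds at several concentrations, incubated 72 h at 37 °C, and viability read by CellTiter-Glo luminescence; concentration-effect curves were fitted after normalization.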
# MCF10A rerep: induces DNA re-replication in MCF 10a normal breast cells | MCF 10A DNA re-replication, Hoechst nuclear intensity, 48 h | hit rate 2.9% among 350,000 | AID 624296 | Potency, µM (doses to about 46.1 µM), hits mostly activators; also: nearly all actives have a fitted effect of over 50% in size
# RORgamma inh: ROR gamma (mouse) transcription inhibition; hit rate 5.4% among 310,000; P51450; Potency, µM (highest dose often 53.6 µM), usual class: inhibitors; Drosophila S2 Gal4-RORgamma UAS-luciferase reporter, 20 h; also: nearly all actives have a fitted effect of over 60% in size
# Target sequence (P51450 whole entry, looked up, the tested form may be a part): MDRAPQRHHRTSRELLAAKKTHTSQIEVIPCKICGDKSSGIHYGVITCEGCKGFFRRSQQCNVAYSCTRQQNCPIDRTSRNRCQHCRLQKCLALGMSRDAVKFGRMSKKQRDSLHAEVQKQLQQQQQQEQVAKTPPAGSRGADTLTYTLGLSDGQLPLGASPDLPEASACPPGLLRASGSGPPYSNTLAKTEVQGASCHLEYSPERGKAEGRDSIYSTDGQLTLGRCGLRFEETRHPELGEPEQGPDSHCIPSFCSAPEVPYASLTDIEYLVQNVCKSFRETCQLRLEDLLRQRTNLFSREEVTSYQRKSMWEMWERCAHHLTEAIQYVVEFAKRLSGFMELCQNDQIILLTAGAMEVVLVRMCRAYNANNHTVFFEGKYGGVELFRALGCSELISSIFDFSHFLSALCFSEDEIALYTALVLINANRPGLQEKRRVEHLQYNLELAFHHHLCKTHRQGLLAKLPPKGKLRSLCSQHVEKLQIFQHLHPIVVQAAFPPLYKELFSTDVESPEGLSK
#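 Schneider cells (Drosophila), stable Gal4 DBD–ROR gamma + UAS-luc; 1 hr cmpd preincubation; Cu2+ induction 700 uM final; 20 hr ambient; luminescence.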
# VP16 counter: inhibits Gal4-VP16 luciferase reporter, ROR gamma counter-screen; Drosophila S2 Gal4-VP16 UAS-luciferase, luminescence, 20 h; Potency, µM (highest dose often 53.6 µM), usual class: inhibitors; hit rate 3.5% among 310,000;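 also: Gal4-VP16 expression switched on by copper sulfate through the metallothionein promoter; nearly all actives have a fitted effect of over 50% in size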
# Hits are given with their value; . = inactive; ? = inconclusive; / = not tested or not shown; [ ] = dose if it differs, or a comment. This is a sample that favours compounds with a hit; in the whole collection about 10% have one here. Calls follow the shape of the dose curve; as a rule, active = well fitted curve in the direction sought with a large enough effect; inconclusive = small, poorly fitted or top-dose-only effect, or another doubt; inactive = no such curve, though single readings can be large; an effect the other way counts as inactive or inconclusive.
SMILES,KB-V1 MDR tox,SW480 rereplic,KB-3-1 cytotox,MCF10A rerep,RORgamma inh,VP16 counter
CCn1c2ccccc2c2cc(NC(=O)C(C)C)ccc21,?,.,.,.,.,.
CCOC(=O)N1CCC(NC(=O)c2cnn(-c3ccc(F)cc3)c2-n2cccc2)CC1,?,/,.,/,/,/
c1ccc(Nc2nc(N3CCOCC3)nc(N3CCOCC3)n2)cc1,?,.,16.4µM,?,.,.
O=[N+]([O-])c1ccc(N2CCN(S(=O)(=O)c3ccccc3)CC2)cc1,4.61µM,.,?,?,.,.
CC(OC(=O)c1ccc(C(C)(C)C)cc1)C(=O)NC1CCCCC1C (centres undefined),.,.,.,.,.,14µM
CCOC(=O)C1=C(COC(=O)CCOc2ccc(OC)cc2)NC(=O)NC1C (centres undefined),.,.,.,.,/,/
Cc1cc(C)c(S(=O)(=O)Nc2ccc3c4c(cccc24)CC3)c(C)c1,1.3µM,?,0.73µM,0.37µM,11µM,?
COc1ccc(C2=NOC(C(=O)NCc3ccc(F)cc3)C2)cc1 (centres undefined),14.6µM,.,7.31µM,?,.,.
Cc1cccc(NC(=S)NNC(=O)c2csc(C(C)C)c2)c1,21µM,.,.,?,.,.
O=C(Nc1nnc(C2=COCCO2)o1)c1ccc(Cc2ccccc2)cc1,?,?,.,.,0.63µM,3.2µM
CCOC(=O)OCC1C=C[C@H](c2cc(-c3ccccc3)ccc2O)C(c2ccc(C(C)=O)cc2)O1 (some centres undefined),/,/,/,/,.[10 µM],.[10 µM]
Cc1ccc(-n2cc(CN(C)Cc3ncc[nH]3)c(-c3cccc(C)c3)n2)cc1,?,.,.,?,.,6.3µM
O=c1c2c(-c3ccccc3)csc2nc2c3ccccc3c(NCCN3CCOCC3)nn12,21µM,?,.,9.2µM,1.6µM,3.2µM
Cc1ccc2c(c1)c1c(n2CC(O)CN2CCCCC2C)CCCC1 (centres undefined),.,18.4µM,?,?,.,.
Cc1ccc(C(=O)NNC(=S)NCC2CCCO2)cc1[N+](=O)[O-] (centres undefined),/,.,/,.,5.6µM,.
COc1ccc(C(=O)NC(CO)c2nnc(SCc3ccc(Cl)c(Cl)c3)n2C)cc1 (centres undefined),.,.,.,.,.,.
CCn1nc(C)c(/C=N/NC(=S)Nc2ccc(Cl)cc2Cl)c1C,?,?,.,.,1.8µM,6.3µM
CN(C)S(=O)(=O)Oc1ccc(C(=O)Nc2cccc(Cl)c2)cc1,.,.,.,?,?,13µM
O=C(O)COc1ccccc1C(Nc1ccccn1)c1cc(Cl)c2cccnc2c1O (centres undefined),.,.,.,18.4µM,?,.
O=C(O)CCSc1ccccn1,.,.,.,.,.,.
CCN1CCN(c2cc(C)c3cc(NC(=S)N4CCN(c5ccccc5F)CC4)ccc3n2)CC1,.,.,.,.,13µM,?
COc1ccc2nc3ccccc3nc2c1N,?,.,.,?,?,15.8µM
O=C(c1ccc2c(=O)n(CCc3ccccc3)c(=O)[nH]c2c1)N1CCN(c2ccc(Cl)cc2)CC1,.,/,.,/,/,/
CC(=O)c1c(C)[nH]c(C(=O)OCc2ccc(Br)cc2)c1C,6.51µM,.,?,.,?,?
COc1ccc(-c2nc3ccccc3c(=O)n2N)cc1,.,.,.,.,.,.
SMILES,KB-V1 MDR tox,SW480 rereplic,KB-3-1 cytotox,MCF10A rerep,RORgamma inh,VP16 counter
COc1cc2[nH]c(=O)n(CCCC(=O)N(C)Cc3ccccc3)c(=O)c2cc1OC,.,/,.,/,/,/
Cn1ccsc1=NC(=O)c1ccc(S(C)(=O)=O)c([N+](=O)[O-])c1,/,16.4µM,/,14.6µM,.,.
COc1ccc(CN(Cc2nc3ccccc3c(=O)[nH]2)C(=O)C(C)(C)C)cc1,.,.,.,.,12.6µM,.
CCOC(=O)C1CCN(c2ncnc3c2cnn3-c2ccccc2)CC1,.,.,.,.,.,.
COC(=O)c1ccccc1NC(=O)N1c2ccccc2CC1C (centres undefined),23µM,.,.,?,.,.
C[C@H](NC(=O)c1nc[nH]c1C(=O)N[C@@H](Cc1ccccc1)C(=O)OC(C)(C)C)C(=O)OC(C)(C)C,?,.,?,?,11µM,?
N=c1cc(C2(O)CCCCC2)n2c(nc3ccccc32)s1,16µM,?,?,18µM,.,?
O=C(CCCn1c2ccccc2c(=O)c2ccccc21)Nc1ccc(F)cc1Cl,.,/,.,/,/,/
COc1ccccc1-c1nnc2sc(-c3cc4ccccc4o3)nn12,?,2.6µM,0.52µM,2.9µM,.,.
O=C(Nc1nc2c(F)cccc2s1)c1ccc(S(=O)(=O)N2CCCc3ccccc32)cc1,.,/,.,/,/,/
O=C1CC(c2ccc3c(c2)OCO3)c2cc(O)ccc2O1 (centres undefined),/,/,/,/,.,.
COc1ccc(CNC(=O)c2cc(-c3cccc(Cl)c3)on2)cc1,.,/,.,/,/,/
COc1c(O)cc2oc(-c3ccc(O)cc3)cc(=O)c2c1O,.,.,.,.,?,?
COc1ccc(NC(=O)c2cccc(NC(=O)c3ccccc3)c2)cc1,.,.,.,.,?,.
Cc1csc(NC(=O)c2cc(-c3ccco3)nc3ccccc23)n1,.,.,.,.,?,?
O=C(NCc1cccnc1)c1cc(C2CCCCN2C(=O)CCCc2ccccc2)on1 (centres undefined),.,/,.,/,/,/
COc1cc(S(=O)(=O)N2CCCC3(CCCCC3)C2)ccc1-n1cnnn1,21µM,.,.,.,.,.
CCOc1cccc(C(=O)NC(=S)Nc2cccc(C)c2)c1,.,.,.,.,2.5µM,10µM
Cc1cccc(N2CC(C(=O)Nc3ccc(S(=O)(=O)N4CCCCC4)cc3)CC2=O)c1C (centres undefined),.,.,.,13µM,.,.
Cc1ccc(-c2csc(C(O)c3ccc(F)c(F)c3)n2)cc1C (centres undefined),.,/,.,/,/,/
O=C(CSc1nccn1Cc1ccc(F)cc1)Nc1nc2ccccc2s1,.,/,.,/,/,/
COc1ccc(N[C@@H]2CCN3C(=O)c4ccccc4[C@@H]3C[C@H]2O)cc1,.,.,.,.,/,/
N#C/C(=C\c1ccc(Br)cc1)c1nc(-c2cc3cc(Br)ccc3oc2=O)cs1,?,/,.,/,/,/
CCCCCCCN,/,/,/,/,.,.
C#CCCCO/N=C1/C[C@@H](O)[C@@H](O)[C@@H]2[C@@H]3C(=O)N(c4cccc(Oc5ccccc5)c4)C(=O)[C@H]3CC[C@H]12,/,/,/,/,.[10 µM],.[10 µM]
O=C(CSc1ncnc2sc3c(c12)CCCC3)c1ccco1,?,.,.,?,?,.

# Screens from PubChem.
